TPT1 inh – Candida albicans TPT1 enzyme inhibitors, primary screen, biochemical, fluorescence polarization; 0.81% of 300,000 active; inhibition, % at 5 µM; AID 1962, 2009; tRNA 2'-phosphotransferase TPT1 (Candida albicans SC5314); recombinant caTPT1, FP RNA substrate dephosphorylation;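 active = inhibition above the mean of all tested compounds plus 3 SD, set per screening campaign, cut at about 24% in these data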;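 note: plate controls were DMSO alone for no effect and ferristatin control at 100 nM for full effect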
IDE inh – human IDE inhibitors in live cells, primary screen, fluorescence polarization, HEK cells, FAbetaB substrate; Insulin-degrading enzyme (Homo sapiens), P14735; FAbetaB cleavage; inhibition, % at 5.59 µM; 0.41% of 320,000 active; AID 434962, 2010;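 active = percent inhibition above the average of all tested compounds plus 3 SD, set per screening campaign, cut at about 16% in these data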;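 note: IDE supplied by intact live HEK cells; FP after avidin binding of uncleaved biotin substrate so inhibition keeps polarization high; 0% = DMSO wells and 100% = 60 µM reference IDE inhibitor Ii1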
Target sequence (P14735 whole entry, looked up): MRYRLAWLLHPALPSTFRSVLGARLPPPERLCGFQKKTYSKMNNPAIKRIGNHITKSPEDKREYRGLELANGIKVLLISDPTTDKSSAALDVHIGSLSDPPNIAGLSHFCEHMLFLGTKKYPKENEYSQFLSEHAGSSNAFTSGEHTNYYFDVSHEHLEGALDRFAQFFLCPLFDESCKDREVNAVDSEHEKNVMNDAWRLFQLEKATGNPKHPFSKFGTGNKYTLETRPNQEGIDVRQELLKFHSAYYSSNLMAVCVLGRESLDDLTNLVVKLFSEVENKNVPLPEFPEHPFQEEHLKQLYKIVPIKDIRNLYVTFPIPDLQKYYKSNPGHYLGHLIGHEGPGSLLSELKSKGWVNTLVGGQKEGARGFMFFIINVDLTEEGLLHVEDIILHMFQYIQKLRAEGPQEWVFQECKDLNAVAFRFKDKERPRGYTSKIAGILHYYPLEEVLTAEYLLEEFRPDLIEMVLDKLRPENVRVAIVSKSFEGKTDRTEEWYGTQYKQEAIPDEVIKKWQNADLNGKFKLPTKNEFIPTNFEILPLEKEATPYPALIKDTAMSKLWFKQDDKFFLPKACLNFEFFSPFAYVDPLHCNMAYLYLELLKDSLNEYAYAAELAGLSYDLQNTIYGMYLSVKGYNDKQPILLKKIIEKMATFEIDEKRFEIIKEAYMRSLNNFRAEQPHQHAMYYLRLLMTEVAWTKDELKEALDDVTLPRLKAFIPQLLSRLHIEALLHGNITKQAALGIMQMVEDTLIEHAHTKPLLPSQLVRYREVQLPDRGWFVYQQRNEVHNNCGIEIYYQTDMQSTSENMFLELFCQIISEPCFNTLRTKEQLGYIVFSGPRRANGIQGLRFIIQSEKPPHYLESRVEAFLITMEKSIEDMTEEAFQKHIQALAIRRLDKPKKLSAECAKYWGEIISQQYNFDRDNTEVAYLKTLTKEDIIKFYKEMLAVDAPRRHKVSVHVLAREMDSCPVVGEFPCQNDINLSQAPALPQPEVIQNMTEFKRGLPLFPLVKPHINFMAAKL
IDE act – human IDE activators in live cells, primary screen, fluorescence polarization, HEK cells, FAbeta-B substrate | Insulin-degrading enzyme (Homo sapiens), P14735 | FAbeta-B cleavage; 0% vehicle, 100% cell-free pure enzyme wells | activation, % at 5.96 µM | 0.073% of 340,000 active | AID 493087, 2011;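 active = activation above the mean of all tested compounds plus 3 SD, set per screening campaign, cut at about 17% in these data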
CRFR2-BP antag – antagonists of CRF-BP/CRF-R2 complex, primary screen, cell-based, HEK293, calcium dye fluorescence, uHTS; CRF-induced calcium fluorescence; inhibition, % at 11.8 µM; 0.59% of 350,000 active;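 active = inhibition of the ligand-induced calcium signal above about 50% at the single tested concentration, limit read from the data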
Myeloid diff 2 – induction of myeloid progenitor differentiation, primary screen, cell-based, flow cytometry, MLPCN library | calls only at 10 µM | AID 624256, 2012 | 1% of 360,000 active | ER-HoxA9 myeloid progenitors, lysozyme-GFP differentiation;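 active = normalized GFP-positive differentiation at or above the plate's own cutoff, the solvent-only control mean plus 3 SD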;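 note: cells exposed to compound for four days before flow analysis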
CRFBP-R2 agonist – agonists of CRF-BP/CRF-R2 complex, primary screen, cell-based, HEK293, calcium dye fluorescence, uHTS. CRF-binding protein / CRF receptor 2 complex (human). calcium dye fluorescence (FLIPR); percent of saturating CRF peptide response. activation, % at 13.2 µM. 0.46% of 350,000 active. AID 588473, 2011;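 active = activation of at least 50%, plus an integration ratio under a set limit after plate pattern correction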;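 note: plate controls were neutral control wells without compound for no effect and CRF at EC100 for full effect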
caTPT1 confirm – Candida albicans TPT1 inhibitors, confirmation, biochemical, fluorescence polarization, triplicate | inhibition, % at 5 µM | 74% of 2,400 active | shares compounds with TPT1 inh | recombinant caTPT1, RNase T1 coupled;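 active = inhibition above the primary screen limit, the mean inhibition of all tested compounds plus 3 SD, cut at about 25% in these data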
RNase T1 inh – RNase T1 inhibitors, counter-screen for TPT1 inhibitor project, biochemical, fluorescence polarization; RNase T1 cleavage, 1536-well; shares compounds with TPT1 inh; inhibition, % at 5 µM; 83% of 2,400 active;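 active = inhibition above the solvent-only control well mean plus 3 SD, limit set per screening run, cut at about 23% in these data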;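 note: plate controls were DMSO wells with enzyme for no effect and wells without RNase T1 for full effect; inhibitors block cleavage so intact labeled substrate keeps polarization high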
IDE inh confirm – human IDE inhibitors in live cells, confirmation, fluorescence polarization, HEK cells, FAbetaB substrate; shares compounds with IDE inh; FAbetaB cleavage; inhibition, % at 5.59 µM; 51% of 1,200 active;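 active = mean inhibition across triplicate wells above the cutoff set by the earlier primary insulin-degrading enzyme screen, cut at about 16% in these data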;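 note: 0% = DMSO wells and 100% = 60 µM reference IDE inhibitor Ii1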
HEK cytotox – cytotoxicity in HEK cells, cytotoxicity control for IDE inhibitor project, cell-based, luminescence | shares compounds with IDE inh | HEK293 cytotoxicity, ATP luminescence | inhibition, % at 5.59 µM | 28% of 1,200 active | AID 449730, 2010; in the data active = inhibition above about 22%;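 note: 0% = vehicle wells and 100% = reference cytotoxic drug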
Starred values were filed as active, the others as inactive; i = inactive; ? = inconclusive; · = no result shown; + = active, no number. The list is not random: actives were taken first. Their share in the collection is about 2.6%.

SMILES | TPT1 inh | IDE inh | IDE act | CRFR2-BP antag | Myeloid diff 2 | CRFBP-R2 agonist | caTPT1 confirm | RNase T1 inh | IDE inh confirm | HEK cytotox
Cc1ccc(O)c(NC(=O)c2noc3c2CCCCC3)c1 | 25* | -5 | -2 | 1 | i | 0 | 0 | 4 | · | ·
COc1ccc(/C=c2\s/c(=C/C(=O)c3ccc(C)cc3)[nH]c2=O)cc1OC | 103* | 79* | -98 | -227 | i | 182* | 117* | 115* | 78* | 7
COc1cc(NC(=O)Cn2c(=O)n(-c3cccc(C)c3)c(=O)c3c(C)c(C)sc32)cc(OC)c1 | -2 | 0 | 6 | -27 | i | 5 | · | · | · | ·
N#Cc1c(-c2ccc(F)cc2)ccnc1N1CCOCC1 | -4 | 1 | -4 | 7 | i | -1 | · | · | · | ·
CCn1c(C)c(CS(=O)(=O)c2ccccc2)[nH]c1=O | -2 | 6 | 7 | 7 | i | 2 | · | · | · | ·
Cc1nc2ccc(NC(=O)c3ccc(Cl)c(S(=O)(=O)N(C)c4ccccc4)c3)cc2s1 | 0 | 26* | -6 | -26 | i | 29 | · | · | 3 | 54*
O=S1(=O)CC(N2CC=CC2)CN1Cc1cn(Cc2ccc(Cl)cc2)nn1 (stereo not given) | · | · | · | · | i | · | · | · | · | ·
CC(=Nc1ccc(Br)cc1)c1sc2ccccc2c1O | 78* | 20* | -57 | -12 | i | 7 | 88* | 95* | 54* | 15
COC(=O)c1cc2occc2n1CC(=O)Nc1ccc(OC)c(OC)c1OC | -3 | 0 | 2 | 21 | i | 1 | · | · | · | ·
CCN1/C(=C/c2ccc3cc(C)ccc3[n+]2CC)Sc2ccccc21 | 84* | 91* | -58 | -109 | ? | 155* | 97* | 103* | 136* | 113*
O=[N+]([O-])c1cccc(-c2ccc(C(=S)N3CCOCC3)o2)c1 | 3 | 0 | 2 | -4 | i | -1 | · | · | · | ·
COc1cc(/C=C2/CC/C(=C/c3ccc(O)c(OC)c3)C2=O)ccc1O | 113* | 24* | -17 | -132 | + | 167* | 117* | 119* | 36* | 32*
CCN(CC)c1ccc(C=C(c2nnnn2-c2ccccc2)c2nnnn2-c2ccccc2)cc1 | 69* | 32* | -23 | -74 | i | 44 | 94* | 104* | 30* | 17
CCOC(=O)c1sc(=NC(=O)c2ccccc2)n(C)c1C | 1 | -1 | 2 | 2 | i | -2 | · | · | · | ·
CC1=Nc2ccccc2/C1=C/c1c(N)n2c(S(=O)(=O)C(C)C)nsc2nc1=O | 2 | 3 | 5 | 26 | i | 0 | · | · | · | ·
CCOC(=O)c1c(NC(=O)CSC(=S)N2CCOCC2)sc(C)c1C | 2 | -4 | -1 | 4 | i | 1 | · | · | · | ·
CCN(CC)c1ccc(/C=N/NC(=O)c2cccc(S(=O)(=O)N3CCOCC3)c2)c(O)c1 | 41* | 22* | -27 | -42 | ? | 16 | 58* | 67* | 37* | 85*
O=c1oc2c3c4c(cc2c2c1CCC2)OCCN4CCC3 | 0 | 6 | -5 | -8 | i | 14 | · | · | · | ·
O=C(N/N=C/c1c(O)ccc2ccccc12)c1ccc(CO)nc1 | 82* | 27* | -27 | -36 | · | 30 | 91* | 93* | 39* | 73*
Cc1ccc(S(=O)(=O)N2[C@@H](c3cccc(Cl)c3)C(C(=O)O)=CC[C@H]2c2ccc3c(c2)OCO3)cc1 | -1 | -4 | -1 | 3 | i | 0 | · | · | · | ·
Cc1ccc(CNC(=O)CC2C(=O)Nc3c2c(=O)n(C)c(=O)n3Cc2ccccc2)cc1 (stereo not given) | 2 | 2 | -2 | -6 | i | 5 | · | · | · | ·
Cc1sc2nc(C)n(/N=C/c3ccccc3)c(=O)c2c1C | -4 | 16* | -11 | -18 | i | 1 | · | · | 10 | 13
CCc1cc2c(=O)n(-c3ccc(C)cc3)cnc2s1 | 4 | -5 | 6 | -13 | i | -3 | · | · | · | ·
COc1ccc(C2C(C(C)=O)=C(C)N=c3s/c(=C\c4cc(C)n(C)c4C)c(=O)n32)c(OC)c1 (stereo not given) | 132* | 116* | -39 | -28 | + | 17 | 134* | 127* | 26* | 10
CN1/C(=C\C=C2/SC(=S)N(CC(=O)O)C2=O)C(C)(C)c2ccccc21 | 79* | 133* | -91 | -185 | i | 263* | 74* | 78* | 26* | 20
SMILES | TPT1 inh | IDE inh | IDE act | CRFR2-BP antag | Myeloid diff 2 | CRFBP-R2 agonist | caTPT1 confirm | RNase T1 inh | IDE inh confirm | HEK cytotox
CCOC(=O)Cc1csc(NC(=O)c2c(O)c3c(n(CC(C)C)c2=O)CCCC3)n1 | 0 | -2 | -11 | -8 | i | 5 | · | · | · | ·
CN(/N=C/c1cc([N+](=O)[O-])ccc1O)c1ccccc1 | 1 | 1 | 6 | 20 | i | -2 | · | · | · | ·
CCOc1cc(/C=C2/SC(=S)N(CC3CCCO3)C2=O)ccc1O (stereo not given) | 30* | 35* | -74 | -49 | i | 30 | 35* | 47* | 123* | 24*
CC(=Nc1ccccc1)c1sc2ccccc2c1O | 31* | 20* | -43 | -24 | i | 10 | 51* | 67* | 51* | 12
COc1ccc(CC(=O)OCC(=O)NCc2ccco2)cc1 | 1 | -5 | 9 | 16 | i | -1 | · | · | · | ·
CCCC[C@@H]1Cc2[nH][nH]c(=O)c2[C@H](c2ccc(C(C)C)cc2)O1 | · | · | · | · | i | · | · | · | · | ·
CCCc1cc(=O)[nH]c(SCC(=O)N(C)Cc2ccccc2)n1 | -2 | 5 | 3 | -17 | i | -1 | · | · | · | ·
N#C/C(=C\c1ccc(N2CCOCC2)o1)c1nc2ccccc2[nH]1 | 182* | 20* | -151 | -62 | + | 95* | 158* | 144* | 26* | 29*
COc1cccc(COC(=O)Cc2ccc(S(=O)(=O)N3CCOCC3)s2)c1OC | · | -2 | 2 | -7 | i | 0 | · | · | · | ·

Bioassay records from PubChem.
